SMILES strings stand for the structures. “And” between values parts separate entries of the source, which are not always exact repeats. Equal values may be shown once. Inconclusive results are not listed. The source made the active and inactive calls. Unless noted, the call rests on the fitted dose curve.

Data on nine molecules can be found in PubChem BioAssay (NCATS).

Assay [1] in a line: qHTS for Inhibitors of the Functional Ribonucleoprotein Complex (vRNP) of Lassa (LASV) Arenavirus: LASV Primary Screen - GLuc reporter signal (AID 1347082; calls by dose curve; tested in HEK293 reporter line; further: nearly all actives have a fitted effect of over 60% in size; further: potency means the concentration at half of the fitted maximal effect; on activity change, negative = inhibition: on the % scale 0 is the no-effect control and ±100 the full control effect). On the technique in general: Quantitative high-throughput screening tests each substance at several concentrations.
The nature of assay [2]: qHTS for Inhibitors of the Functional Ribonucleoprotein Complex (vRNP) of Lassa (LASV) Arenavirus: Viability assay - alamar blue signal for LASV Primary Screen (AID 1347083; calls by dose curve; tested in HEK293 reporter line; further: nearly all actives have a fitted effect of over 80% in size; further: potency means the concentration at half of the fitted maximal effect; on activity change, negative = reduced viability: on the % scale 0 is the no-effect control and ±100 the full control effect).
Assay [3] in a line: qHTS for Inhibitors of the Functional Ribonucleoprotein Complex (vRNP) of Lymphocytic Choriomeningitis Arenaviruses (LCMV): Viability assay - alamar blue signal for LCMV Primary Screen (AID 1347085; calls by dose curve; tested in HEK293 reporter line; further: nearly all actives have a fitted effect of over 80% in size; further: potency means the concentration at half of the fitted maximal effect; on activity change, negative = lower viability: on the % scale 0 is the no-effect control and ±100 the full control effect).
For assay [4], the target named is Nucleoprotein (Lymphocytic choriomeningitis virus (strain Armstrong)) (UniProt P09992). As to the kind of experiment: qHTS for Inhibitors of the Functional Ribonucleoprotein Complex (vRNP) of Lymphocytic Choriomeningitis Arenaviruses (LCMV): LCMV Primary Screen - GLuc reporter signal (AID 1347086). Further: nearly all actives have a fitted effect of over 70% in size. Further: potency means the concentration at half of the fitted maximal effect.
Chain of Nucleoprotein (Lymphocytic choriomeningitis virus (strain Armstrong)) (P09992 whole entry, looked up): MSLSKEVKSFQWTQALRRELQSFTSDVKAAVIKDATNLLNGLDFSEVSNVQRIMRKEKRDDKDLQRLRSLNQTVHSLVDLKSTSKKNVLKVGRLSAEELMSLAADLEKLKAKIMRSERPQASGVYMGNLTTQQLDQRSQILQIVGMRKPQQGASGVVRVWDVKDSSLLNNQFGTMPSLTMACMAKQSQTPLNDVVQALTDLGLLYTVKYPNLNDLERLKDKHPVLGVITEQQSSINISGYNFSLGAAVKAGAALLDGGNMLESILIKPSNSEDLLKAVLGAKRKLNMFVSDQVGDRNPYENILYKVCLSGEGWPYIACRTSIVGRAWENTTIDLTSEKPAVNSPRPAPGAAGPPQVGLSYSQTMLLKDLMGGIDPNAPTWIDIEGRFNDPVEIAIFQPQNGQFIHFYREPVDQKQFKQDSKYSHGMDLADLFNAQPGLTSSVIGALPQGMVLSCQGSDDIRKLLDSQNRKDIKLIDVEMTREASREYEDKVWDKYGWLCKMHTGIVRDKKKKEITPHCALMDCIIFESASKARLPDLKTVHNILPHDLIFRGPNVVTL
The nature of assay [5]: Primary qHTS for Huh7 cytotoxicity: counterscreen for inhibitors of MERS-S pseudotyped particle cell entry (AID 1479147). Conditions: outcome: dose series up to 57.1 µM unless noted.
Assay [6] in a line: Primary qHTS for inhibitors of MERS-S pseudo-typed particle cell entry (AID 1479149). Further: nearly all actives have a fitted effect of over 60% in size. Further: potency means the concentration at half of the fitted maximal effect.
Assay [7] is described as follows: Primary qHTS for Vero E6 cytotoxicity: counterscreen for inhibitors of SARS-S pseudo-typed particle cell entry (AID 1479150). Conditions: outcome: dose series up to 57.1 µM unless noted.
A short description of assay [8]: Primary qHTS for inhibitors of SARS-S pseudo-typed particle cell entry (AID 1479145). Further: nearly all actives have a fitted effect of over 45% in size. Further: potency means the concentration at half of the fitted maximal effect.
The nature of assay [9]: Primary qHTS to identify inhibitors of SARS-CoV-2 cell entry (AID 1645846). Further: nearly all actives have a fitted effect of over 45% in size. In a few lines: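 Luminescence readout (Bright-Glo luciferase) 48 h after pseudoparticle addition. HEK293-ACE2 cells, 1500/well; compound pre-incubation 1 h; Normalized to spike PP and bald PP.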
The target in assay [10] is Cytochrome P450 3A4 (Homo sapiens) (UniProt P08684). As to the kind of experiment: qHTS Assay for Activators of Cytochrome P450 3A4 (AID 885; active means well fitted curve in the direction sought with a large enough effect; an effect the other way counts as inactive or inconclusive; further: nearly all actives have a fitted effect of over 65% in size). The procedure, abridged: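 Luminescent readout of luciferin formed from 25 uM Luciferin-PPXE (KM level) by 20 nM CYP3A4 in 200 mM KPO4, with 60 min NADPH-driven reaction at room temperature after 10 min compound exposure. Ketoconazole (57 uM) defined 100% inhibition.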
Chain of Cytochrome P450 3A4 (Homo sapiens) (P08684 whole entry, looked up): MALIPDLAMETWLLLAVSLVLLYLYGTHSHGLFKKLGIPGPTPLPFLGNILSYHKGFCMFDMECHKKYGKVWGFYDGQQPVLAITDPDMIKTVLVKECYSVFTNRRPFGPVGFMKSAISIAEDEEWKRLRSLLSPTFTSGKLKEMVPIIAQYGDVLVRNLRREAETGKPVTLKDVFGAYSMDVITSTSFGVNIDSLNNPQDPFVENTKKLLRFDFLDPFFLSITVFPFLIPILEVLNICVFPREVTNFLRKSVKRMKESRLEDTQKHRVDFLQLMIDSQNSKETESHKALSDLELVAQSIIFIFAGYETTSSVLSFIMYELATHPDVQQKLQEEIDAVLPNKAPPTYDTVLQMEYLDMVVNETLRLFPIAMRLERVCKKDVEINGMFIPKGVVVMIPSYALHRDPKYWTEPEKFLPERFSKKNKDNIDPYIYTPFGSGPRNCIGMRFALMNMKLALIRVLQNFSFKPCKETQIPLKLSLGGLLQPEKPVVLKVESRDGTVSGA

A short description of assay [11]: S16 Schwann cell PMP22 intronic element beta-lactamase assay (AID 624044). Further: potency means the concentration at half of the fitted maximal effect; nearly all actives have a fitted effect of over 15% in size. In a few lines: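 Beta-lactamase reporter under a PMP22 intronic regulatory element in stable S16 rat Schwann cells; 24 h compound exposure. 460 nm blue signal normalized between DMSO (0%) and potassium clavulanate, with 535 nm FRET tracking viability; curves classed by r2 and response.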

A short description of assay [12]: qHTS profiling of the MIPE4 collection as inhibitors of Plasmodium falciparum (3D7) proliferation (AID 743344; call rule not given here;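 further: scaled between DMSO vehicle wells and 0.29 µM artemisinin as full inhibition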). Conditions: P. falciparum 3D7 in erythrocytes, SYBR Green DNA fluorescence, 72 h; at 28.5 µM (top of the series) unless noted. In a few lines:
(§1)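 Parasite DNA was quantified by SYBR Green I fluorescence (ex 485, em 535 nm) after overnight lysis in saponin/Triton buffer at room temperature. Cultures at 0.3% parasitemia and 2.5% hematocrit were first exposed to compound for 72 h at 37 C; signals were normalised to artemisinin (0.29 uM) and vehicle wells.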

Assay [13] can be described thus: qHTS profiling of the MIPE4 collection as inhibitors of Plasmodium falciparum (DD2) proliferation (AID 743345; call rule not given here). Conditions: P. falciparum Dd2 in erythrocytes, SYBR Green DNA, 72 h; at 28.5 µM (top of the series) unless noted. The procedure, abridged:
as §1

A short description of assay [14]: qHTS profiling of the MIPE4 collection as inhibitors of Plasmodium falciparum (DD2) proliferation (Rep 2) (AID 743346; call rule not given here). Particulars: P. falciparum Dd2 in erythrocytes, SYBR Green DNA, 72 h; at 28.5 µM (top of the series) unless noted. The procedure, abridged: as §1
Assay [15] in a line: Confirmatory qHTS to identify inhibitors of SARS-CoV-2 cell entry (AID 1645844). Further: potency means the concentration at half of the fitted maximal effect; nearly all actives have a fitted effect of over 45% in size. The procedure, abridged:
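HEK293-ACE2, overnight seeding; cpd 1 h, 37C/5% CO2; + SARS-CoV-2-S MLV PP (Wuhan-Hu-1, ΔC19); 48 h; Bright-Glo luminescence. Data normalised to S PP and bald PP wells.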

A short description of assay [16]: Cytotoxicity counterscreen for inhibitors of SARS-CoV-2 cell entry (AID 1645845). Further: nearly all actives have a fitted effect of over 50% in size. The procedure, abridged: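 Counterscreen run in the same HEK293-ACE2 line as the pseudotyped-particle entry assay, without particles. Viability after 48 h at 37 C was read as ATP luminescence, scaled between cell-containing and cell-free wells.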
Assay [17] is described as follows: VSVG counterscreen qHTS to identify inhibitors of SARS-CoV-2 cell entry (AID 1645847). Further: potency means the concentration at half of the fitted maximal effect; nearly all actives have a fitted effect of over 65% in size. In a few lines:
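HEK293-ACE2 cells (Expi293F stably expressing human ACE2) were pretreated with compound for 1 h at 37 °C, then infected with MLV-based VSV-G pseudotyped particles for 48 h. Luciferase luminescence was normalized to VSV-G PP and bald PP wells.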
Background: The purpose of a counterscreen is to sort out artefacts and off-target activity.

In assay [18] the target is Alpha-galactosidase (Coffea arabica) (UniProt Q42656). The experiment in a line: Counterscreen for Glucocerebrosidase Inhibitors: qHTS Assay for Coffee Bean alpha-Galactosidase at pH 4.5 (AID 957; active means well fitted curve in the direction sought with a large enough effect; an effect the other way counts as inactive or inconclusive;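 further: plate controls were enzyme alone for no effect and no enzyme for full effect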). In a few lines:
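Enzyme is added first (2 nM final), then compounds titrated from 0.7 nM to 77 uM, then 80 uM 4-methylumbelliferyl alpha-D-galactopyranoside; after 20 min at room temperature a pH 10 NaOH/glycine stop precedes fluorescence reading at 365/440 nm.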

Assay [19] shares this target. The experiment in a line: Counterscreen for Glucocerebrosidase Inhibitors: qHTS Assay for Coffee Bean alpha-Galactosidase at pH 5.9 (AID 998; active means well fitted curve in the direction sought with a large enough effect; an effect the other way counts as inactive or inconclusive;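 further: plate controls were uninhibited enzyme for no effect and no-enzyme basal signal for full effect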). In a few lines:
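Enzyme 2 nM + cpd (0.7 nM–77 uM titration) + 4-MU-alpha-Gal 80 uM, pH 5.9 citrate/Tween-20, RT 20 min, NaOH/glycine stop pH 10, fluor 365/440. Normalized to no-enzyme and full-activity controls; Hill-fit AC50.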

Assay [20] in a line: Validation screen for inhibitors of Lassa infection (AID 463096). Further: on the % scale 0 is the no-effect control and ±100 the full control effect.
A short description of assay [21]: Inducers of the Endoplasmic Reticulum Stress Response (ERSR) in human glioma: Validation (AID 504836; active means well fitted curve in the direction sought with a large enough effect; an effect the other way counts as inactive or inconclusive; further: 0% is about no effect). In a few lines:
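Stably transfected U87-MG glioma cells carrying a GRP78-based luciferase sensor; 16 h compound incubation. Luminescence end-point read 10 min after Bright-Glo addition at room temperature.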

[22] abbreviates: activity change, negative = inhibition: at 57.1 µM (top of the series) unless noted.

Chain of Alpha-galactosidase (Coffea arabica) (Q42656 whole entry, looked up): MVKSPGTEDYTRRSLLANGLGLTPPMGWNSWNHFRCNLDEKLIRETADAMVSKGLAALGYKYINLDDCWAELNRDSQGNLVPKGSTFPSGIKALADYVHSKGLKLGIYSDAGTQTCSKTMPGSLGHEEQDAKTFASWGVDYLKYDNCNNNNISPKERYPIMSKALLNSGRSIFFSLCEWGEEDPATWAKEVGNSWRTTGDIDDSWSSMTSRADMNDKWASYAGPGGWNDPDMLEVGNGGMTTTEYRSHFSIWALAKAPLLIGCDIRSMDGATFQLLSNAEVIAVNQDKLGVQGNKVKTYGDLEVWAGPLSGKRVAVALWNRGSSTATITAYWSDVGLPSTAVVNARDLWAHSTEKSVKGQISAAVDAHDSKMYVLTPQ

In the case of `Nc1cccc2c1C(=O)N(C1CCC(=O)NC1=O)C2=O` (configuration not stated), the Potency entry in assay [1], in [2], in assay [3], in assay [4] and in assay [6] was “inactive” each time. The outcome in assay [5] and in assay [7] was inactive.
As for `CCN(C(=O)c1c(O)c2c(Cl)cccc2n(C)c1=O)c1ccccc1`, the Potency result in assay [1], in [2], in assay [3], in assay [4], in assay [8] and in assay [6] was “inactive” throughout. Also, the molecule was called inactive in assay [5] and in assay [7]. In addition, the activity change, negative = inhibition in assay [9] (setting [22]) is -55.1% and -33%.
Turning to `COC(=O)C[C@](O)(CCCC(C)(C)O)C(=O)O[C@@H]1C(OC)=C[C@]23CCCN2CCc2cc4c(cc2[C@H]13)OCO4`, the Potency entry in assay [10], in assay [1], in assay [2], in [3], in assay [4] and in assay [16] was “inactive” in each case. The Potency in assay [11] was 89.1 nM (active); in assay [8], 3160 nM (active); in assay [6], 891 nM (active); in [15] it was 136 nM (active); in assay [17] it was 68.1 nM (active). In assay [12], this molecule displayed a parasite growth, % of DMSO control of 70%. In assay [13], this molecule registered a parasite growth remaining, % of DMSO control (lower = more inhibition) of 85.8%. Also, the parasite growth, % of control (lower = inhibition) in assay [14] amounted to 67.1%. The molecule was classed as inactive in assay [5].
Consider `CC(=O)Nc1cccc(-n2c(=O)n(C3CC3)c(=O)c3c(Nc4ccc(I)cc4F)n(C)c(=O)c(C)c32)c1`, for which the Potency entry in assay [1], in assay [2], in [3], in assay [4], in assay [6] and in assay [16] was “inactive” throughout. The result in assay [5] and in assay [7] was inactive.
On to `N[C@@H](CC(=O)O)C(=O)O`, for which the molecule was called inactive in [18], in assay [19] and in [21]. The Potency result in [20], in assay [1], in assay [2], in assay [3] and in [4] was “inactive” in each case. For the same molecule, in [8], the activity change, negative = inhibition was -20.9% [at 5.34 µM] (inactive). Moreover, the outcome in assay [5] was “inactive [at 5.34 µM]”; in assay [6], “inactive [at 5.34 µM]”; in [16], “inactive [at 5.25 µM]”; in assay [9] (setting [22]), “inactive [at 5.25 µM]”. For the same molecule, the activity change, negative = cytotoxicity in assay [7] is 2.41% [at 5.34 µM] (inactive).
As for `COc1ccc(CC2c3cc(OC)c(OC)cc3CC[N+]2(C)CCC(=O)OCCCCCOC(=O)CC[N+]2(C)CCc3cc(OC)c(OC)cc3C2Cc2ccc(OC)c(OC)c2)cc1OC` (configuration not stated), the activity change, negative = inhibition in assay [1] is -1.71% [at 11.5 µM] (inactive); in assay [4], -0.768% [at 11.5 µM] (inactive); in [9] (setting [22]), -27% and -4%. For the same molecule, the activity change, negative = reduced viability in assay [2] is -21.5% [at 11.5 µM] (inactive). Besides, in assay [3], the activity change, negative = lower viability was 2.32% [at 11.5 µM] (inactive). Further, the Potency entry in [8], in assay [6] and in assay [16] was “inactive” throughout. In assay [5], the molecule was called inactive.
As to `O=C1CCC(C(=O)O)N1` (configuration not stated), the Potency entry in assay [1], in [2], in assay [3], in assay [4], in [8] and in assay [6] was “inactive” in each case. Besides, the Potency entry in assay [16] was “inactive”. The result in assay [5] and in assay [7] was inactive. Moreover, the activity change, negative = inhibition in [9] (setting [22]) is -17.5%.
For the molecule `c1cc(CN2CCCNCCNCCCNCC2)ccc1CN1CCCNCCNCCCNCC1`, the Potency entry in assay [1], in [2], in [3], in assay [4] and in assay [16] was “inactive” each time. The activity change, negative = inhibition in assay [8] is -15.1% [at 5.34 µM] (inactive); in assay [9] (SARS-CoV-2 pseudovirus cell entry assay, luminescence, at 5.25 µM (top of the series)), -25.3%; in [9] (SARS-CoV-2 pseudovirus cell entry assay, luminescence, at 57.1 µM (top of the series)), -51.7%. Besides, the outcome in assay [5], in assay [6] and in [7] was “inactive [at 5.34 µM]” each time.
In the case of `COc1c(OCCCN2CCOCC2)ccc2c3n(c(=NC(=O)c4cnc(N)nc4)nc12)CCN3`, the Potency in assay [1] was 1500 nM (active); in assay [2] it was 298 nM (active); in assay [3] it was 1060 nM (active); in assay [4] it was 2980 nM (active); in [6], 3550 nM (active); in assay [15], 312 nM (active). The Potency in assay [17] is 2780 nM (active). For the same molecule, the activity change, negative = cytotoxicity in assay [5] was 3.49% [at 11.4 µM] (inactive); in [7], -14.8% [at 11.4 µM] (inactive).
